High-throughput results (PubChem BioAssay)
Sampled rows, rich in hits. Any-hit rate of the full collection: about 3%.
TrxR1 substrate: is turned over as a substrate by rat TrxR1 | purified TrxR1 substrate turnover, NADPH consumption readout | 0.01% of 390,000 active | AID 588456 | Potency, µM (titrated, usually from 114 µM), for inactives: at the highest dose activity change, negative = substrate turnover; also: % is scaled to controls: 0 for no effect and ±100 for the full control effect; nearly all actives have a fitted effect of over 50% in size
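Rat TrxR1, dispensed at 90 nM, was prereduced with 400 uM NADPH (final) for 5 min at ~22 deg C, then incubated with compound 15 min before 400 uM selenite. A first-read NADPH fluorescence drop versus no-compound background flagged substrates.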
Nrf2 block: inhibitors of Nrf2 signaling. A549 ARE-Fluc reporter, luciferase luminescence, 18-24 h. Potency, µM (top dose mostly 46 µM), for inactives: at the top dose activity change, negative = inhibition, hits mostly inhibitors. 2.1% of 360,000 active. AID 504444; also: % is scaled to controls: 0 for no effect and ±100 for the full control effect; nearly all actives have a fitted effect of over 60% in size
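Nrf2 activity is the BugLite luminescence, read 15 min after reagent at room temperature, following CellTiter-Fluor cytotoxicity readout (30 min, 37C). Compound titrations were applied for 18-24 h to 5000 A549 ARE_Fluc cells/well in 5% FBS OPTI-MEM.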
Nrf2 ARE act: Nrf2 pathway activation | AREc32 ARE-luciferase reporter (MCF7-derived line), luminescence, 24 h | Potency, µM (titrated, usually from 46.1 µM), without a hit: top-dose activation, most hits filed as activators | 0.31% of 410,000 active; also: % of control where 0% means no effect; nearly all actives have a fitted effect of over 65% in size
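AREc32_Fluc, 1000 cells/well, OPTI-MEM + 5% FBS, o/n 37 deg C 5% CO2; 23 nL cpd by pin tool, 24 hr; Steady-Glo 30 min RT, luminescence.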
GALK inh: inhibitors of human galactokinase. P51570. Purified GALK, Kinase-Glo residual ATP luminescence. Potency, µM (series often up to 57.5 µM), for the others: at the highest dose activity change, negative = inhibition, actives largely listed as inhibitors. 0.007% of 270,000 active; also: % is scaled to controls: 0 for no effect and ±100 for the full control effect
Target sequence (P51570 whole entry, looked up): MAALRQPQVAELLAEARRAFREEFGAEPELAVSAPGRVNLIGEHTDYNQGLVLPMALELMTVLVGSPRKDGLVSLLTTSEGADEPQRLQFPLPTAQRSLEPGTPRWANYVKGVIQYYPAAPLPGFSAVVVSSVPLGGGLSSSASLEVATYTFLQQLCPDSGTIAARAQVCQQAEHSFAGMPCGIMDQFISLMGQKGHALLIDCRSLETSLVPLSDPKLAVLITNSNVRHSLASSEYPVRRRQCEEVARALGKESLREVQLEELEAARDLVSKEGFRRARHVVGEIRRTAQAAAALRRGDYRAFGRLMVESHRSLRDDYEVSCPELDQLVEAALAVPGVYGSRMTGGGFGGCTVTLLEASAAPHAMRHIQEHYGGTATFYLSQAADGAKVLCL
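Compounds were pin-transferred into ATP buffer (35 uM final), then GALK plus galactose (5 nM, 100 uM final) was added. After 1 h at room temperature, Kinase-Glo Plus was added and luminescence read after 10 min.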
rTrxR1 inhibitor: rat TrxR1 inhibition. O89049. recombinant rTrxR1, NADPH fluorescence consumption, selenite substrate. Potency, µM (doses to about 114 µM), without a hit: top-dose activity change, negative = inhibition, actives largely listed as inhibitors. 1% of 390,000 active. AID 588453; also: % is scaled to controls: 0 for no effect and ±100 for the full control effect; nearly all actives have a fitted effect of over 65% in size
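Rat TrxR1 (90 nM in the dispensed reagent) was pre-reduced with 400 uM NADPH for 5 min at room temperature, then incubated with compound for 15 min. After 400 uM selenite was added, NADPH fluorescence (Ex 340/Em 450 nm) was followed for 8 min.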
A549 tox-1: kills or reduces viability of A549 cells in Nrf2 counter-screen | 0.16% of 390,000 active | Potency, µM (titrated, usually from 46 µM), for the others: at the highest dose activity change, negative = cytotoxicity, usual class: inhibitors | A549 ARE-Fluc cells, CellTiter-Fluor viability, 18-24 h; also: % is scaled to controls: 0 for no effect and ±100 for the full control effect
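A549 ARE-Fluc cells in 5% FBS OPTI-MEM, 5000 cells/well, rested 2 h then exposed to compounds in concentration-response for 18-24 h at 37 °C. Viability by CellTiter-Fluor fluorescence (Ex 405/Em 525) after 30 min; luciferase luminescence (BugLite, 15 min, RT) read afterwards.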
FLuc counter 3: firefly luciferase inhibition, Nrf2 hit validation | shares compounds with Nrf2 block | purified firefly luciferase, luminescence inhibition | Potency, µM (series often up to 57.5 µM), for the others: at the highest dose activity change, negative = inhibition, hits mostly inhibitors | 4% of 1,400 active; also: % is scaled to controls: 0 for no effect and ±100 for the full control effect; nearly all actives have a fitted effect of over 65% in size
A549 tox-2: A549 cytotoxicity, Nrf2 inhibitor counterscreen. 2% of 1,400 active. A549 ARE-Fluc cells, cytotoxicity counterscreen. Potency, µM (series often up to 46.1 µM), inactives show at the highest dose activity change, negative = cytotoxicity, hits mostly inhibitors. shares compounds with Nrf2 block;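 also: cells exposed to compounds for 18 to 24 hours; % is scaled to controls: 0 for no effect and ±100 for the full control effect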
ARE-Fluc inh: reduces Nrf2 ARE reporter signal in A549 cells | shares compounds with Nrf2 block | A549 ARE-firefly luciferase reporter, luminescence | Potency, µM (titrated, usually from 46.1 µM), for the others: at the highest dose activity change, negative = inhibition, hits mostly inhibitors | 74% of 1,400 active; also: % is scaled to controls: 0 for no effect and ±100 for the full control effect; nearly all actives have a fitted effect of over 65% in size
Active calls of the source: *; [ ] = remark or other dose. Calls follow the shape of the dose curve; as a rule, active = well fitted curve in the direction sought with a large enough effect; inconclusive = small, poorly fitted or top-dose-only effect, or another doubt; inactive = no such curve, though single readings can be large; an effect the other way counts as inactive or inconclusive. Potency is read from the fitted curve at half-maximal effect.

Results for CCOc1ccc(-n2c(-c3ccccc3)c[n+]3c2CCCCC3)cc1 ?
TrxR1 substrate: 2%; Nrf2 block: 2.1µM*; Nrf2 ARE act: 0%; GALK inh: -3%; rTrxR1 inhibitor: 4%; A549 tox-1: -18%; FLuc counter 3: 0%; A549 tox-2: -14%; ARE-Fluc inh: 5.8µM*

Results for Cc1cc(C)cc(Cn2ncc3c4sc(C)cc4n(C)c3c2=O)c1 ?
Nrf2 block: 4%; A549 tox-1: -11%

What do the screens show for `Clc1cccc(Nc2ncnc3ccc(Br)cc23)c1`?
TrxR1 substrate: 13%[57.1 µM]; Nrf2 block: inconclusive; Nrf2 ARE act: inconclusive; GALK inh: 2%; rTrxR1 inhibitor: 18%; A549 tox-1: 3%

How did CCc1c(C)nc2ncnn2c1N1CCCC(C(=O)Nc2ccc(NC(C)=O)cc2)C1 (configuration not stated) do in these assays?
TrxR1 substrate: -10%; Nrf2 block: -2%; Nrf2 ARE act: 0%; GALK inh: 1%; rTrxR1 inhibitor: inconclusive; A549 tox-1: 4%

What do the screens show for `Cc1ccc(CNC(=O)C2CCC(CNS(=O)(=O)c3ccc(C)cc3)CC2)cc1` (configuration not stated)?
TrxR1 substrate: -1%[57.1 µM]; Nrf2 ARE act: 1%; rTrxR1 inhibitor: 23%[57.1 µM]; A549 tox-1: 0%

How did COc1ccc(NC(=O)CSCC(=O)N2c3ccccc3CCc3ccccc32)cc1 do in these assays?
TrxR1 substrate: -1%; Nrf2 block: -19%; Nrf2 ARE act: 3%; GALK inh: 0%; rTrxR1 inhibitor: 19%; A549 tox-1: 16%

Results for CC1CCCN(S(=O)(=O)c2ccc(C(=O)Nc3nnc(-c4ccco4)o3)cc2)C1 (configuration not stated) ?
TrxR1 substrate: -6%; Nrf2 block: 8.2µM*; Nrf2 ARE act: 3%; GALK inh: 1%; rTrxR1 inhibitor: -22%; A549 tox-1: -18%; FLuc counter 3: -1%; A549 tox-2: inconclusive

What do the screens show for `Cc1cc(=O)[nH]c(N/N=C/c2cc(C)n(CC(F)(F)F)c2C)n1`?
TrxR1 substrate: -12%; Nrf2 block: 4.1µM*; Nrf2 ARE act: 1%; GALK inh: -1%; rTrxR1 inhibitor: -18%; A549 tox-1: -12%; FLuc counter 3: -7%; A549 tox-2: -20%; ARE-Fluc inh: 1.5µM*

What do the screens show for `COc1ccc(N2CCN(S(=O)(=O)c3ccc4c(c3)CC(C)N4C(C)=O)CC2)cc1` (configuration not stated)?
TrxR1 substrate: -1%; Nrf2 block: 9.2µM*; Nrf2 ARE act: -1%; rTrxR1 inhibitor: 9%; A549 tox-1: -9%; FLuc counter 3: 4%; A549 tox-2: -4%; ARE-Fluc inh: 5.8µM*

What do the screens show for `O=C(Nc1nc(-c2cc3ccccc3o2)cs1)c1ccc(S(=O)(=O)N2CCCC2)cc1`?
TrxR1 substrate: 11%; Nrf2 block: 4.1µM*; Nrf2 ARE act: -1%; GALK inh: 1%; rTrxR1 inhibitor: 79µM*; A549 tox-1: -25%; FLuc counter 3: -17%; A549 tox-2: -19%; ARE-Fluc inh: 5.2µM*
